C diff HTS = C. difficile growth inhibitors, primary screen, HTS. 86,000 compounds, 0.25% hits. AID 1259249, 2017. growth activity, negative = inhibition, % at 16 µg/mL (by protocol). Clostridium difficile clinical isolate growth, OD600, 24 h; hits give low values;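 active means mean growth activity at or below -80% and every replicate also at or below -80%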;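 further: 0% = DMSO wells and -100% = levofloxacin 16 µg/mL wells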
Pf Dd2 inh = P. falciparum Dd2 growth inhibitors, primary screen, SYBR Green fluorescence, single dose replicates; 72 h; hits give low values; activity change, % at 10 µM; 94,000 compounds, 2.3% hits; AID 1159554, 2015; in the data active means activity change below about -80%
Starred values were filed as active, the others as inactive; / = no result given. Only some compounds are listed: those with a hit (about 2.4% of all), similar ones and a draw of the others.

SMILES | C diff HTS | Pf Dd2 inh
CO[C@@H]1CN(C)C(=O)c2ccc(NC(=O)c3ccc(-c4ccccc4)cc3)cc2OC[C@H](C)NC[C@H]1C | 5 | -49
Cc1ccccc1S(=O)(=O)N1C[C@H](O)COC[C@@H]2O[C@@H](CC(=O)NCc3ccccc3Cl)CC[C@H]21 | 3 | /
OC[C@H]1Nc2ccc(-c3ccccc3)cc2[C@@H]2[C@H]1CCN2Cc1ccccc1F | -101* | -21
C[C@H]1CN([C@@H](C)CO)C(=O)c2cccc(NC(=O)c3nc4ccccc4s3)c2O[C@H]1CN(C)Cc1ccc(C(=O)Nc2ccccc2N)cc1 | / | -91*
CCCC(=O)Nc1ccc2c(c1)OC[C@H](C)N(C(=O)c1ccccc1F)C[C@H](C)[C@@H](OC)CN(C)C2=O | 1 | 8
C[C@@H]1CCCCO[C@H](CN(C)Cc2ccc(Cl)c(Cl)c2)[C@@H](C)CN([C@@H](C)CO)C(=O)c2cc(NC(=O)Nc3ccc4c(c3)OCO4)ccc2O1 | 10 | -91*
C[C@@H]1CN([C@H](C)CO)C(=O)c2cc(NC(=O)C3CCCCC3)ccc2O[C@@H](C)CCCCO[C@@H]1CN(C)CC1CCCCC1 | -1 | -38
C[C@H](CO)N1C[C@H](C)[C@H](CN(C)Cc2ccc(Cl)c(Cl)c2)OCc2ccccc2-c2c(n(C)c3ccccc23)C1=O | 18 | -74
COc1cccc(CN2[C@H](CO)[C@H](c3ccccc3)C23CN(C(=O)C2CCOCC2)C3)c1 | -2 | -3
C[C@@H]1CN([C@@H](C)CO)C(=O)CCCn2cc(nn2)CO[C@@H]1CN(C)C(=O)Nc1cccc(Oc2ccccn2)c1 | 0 | -3
Cc1ccc(S(=O)(=O)N(C)C[C@H]2OCc3ccccc3-c3c(n(C)c4ccccc34)C(=O)N([C@@H](C)CO)C[C@@H]2C)cc1 | / | -92*
Cc1cccc(-c2ccc([C@H]3[C@H]4CN(S(=O)(=O)c5cccc(C)c5)CCCCN4[C@H]3CO)cc2)c1 | 8 | -86*
COc1ccccc1CN1CC[C@H]2[C@H](CO)Nc3ccc(C#Cc4ccccc4)cc3[C@H]21 | -100* | -76
C/C=C/c1cnc2c(c1)C(=O)N([C@@H](C)CO)C[C@H](C)[C@H](CN(C)S(=O)(=O)c1ccc(F)cc1)O2 | 4 | -10
COc1ccc(S(=O)(=O)Nc2ccc3c(c2)C(=O)N([C@H](C)CO)C[C@H](C)[C@H](CN(C)Cc2ccc(C(=O)Nc4ccccc4N)cc2)OCCCC[C@@H](C)O3)cc1 | -5 | -63
CC(=O)NC[C@@H]1[C@@H](c2ccc(-c3cccnc3)cc2)[C@H](CO)N1C(=O)C1CC1 | -10 | 6
Cc1ccc(S(=O)(=O)N(C)C[C@@H]2OCCCC[C@H](C)Oc3ccc(NC(=O)C4CCCCC4)cc3C(=O)N([C@@H](C)CO)C[C@@H]2C)cc1 | / | -74
CCC(=O)N1CCC2(CC1)CN(S(C)(=O)=O)[C@@H](CO)c1[nH]c3cc(OC)ccc3c12 | 1 | 19
C[C@@H]1CN([C@H](C)CO)C(=O)Cc2cc(NC(=O)Nc3ccc4c(c3)OCO4)ccc2O[C@H]1CN(C)Cc1ccc(C(=O)Nc2ccccc2N)cc1 | 1 | 5
CCS(=O)(=O)N1CCCCN2[C@H](CO)[C@@H](c3ccc(-c4cccc(C#N)c4)cc3)[C@H]2C1 | -2 | -38
C[C@@H]1CCCCO[C@@H](CN(C)S(=O)(=O)c2cn(C)cn2)[C@H](C)CN([C@H](C)CO)C(=O)c2cc(NC(=O)Nc3ccc(C(F)(F)F)cc3)ccc2O1 | 0 | -88*
COc1cccc(S(=O)(=O)N[C@@H]2CC[C@@H](CC(=O)NCc3ccccc3)O[C@H]2CO)c1 | -2 | -5
O=C(C[C@@H]1C[C@@H]2c3cc(NC(=O)CC4CC4)ccc3O[C@@H]2[C@@H](CO)O1)NCc1ccc(-c2ccccc2)cc1 | 1 | -8
C[C@@H]1CCCCO[C@H](CN(C)Cc2ccc(C(F)(F)F)cc2)[C@H](C)CN([C@@H](C)CO)C(=O)c2cc(NC(=O)Nc3ccc(F)cc3)ccc2O1 | / | -80

High-throughput results from PubChem BioAssay.
